The list is not random: actives were taken first. Their share in the collection is about 0.5%.
CCT chaperon mod = High-Throughput Screening for Modulators of Cytosolic Chaperonin Activity | purified chaperonin ATPase assay, HTRF ADP detection, 30 min | activity change, % (test concentration not listed), hits read low | 360,000 tested, 0.3% active | AID 651819, 2012; in the data active means activity change below about -30%; further: on the % scale 0 is the no-effect control and ±100 the full control effect
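ATPase activity: ADP formed was measured by HTRF Transcreener (665/615 nm ratio) after 30 min at 37 deg C with 10 uM ATP. Compounds screened at one 76 uM concentration against 40 or 20 nM TRiC in Tris pH 7.4/KCl/MgCl2/DTT buffer.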
Mm-Cpn inhibitor = Inhibitors of TCP-1 ring complex (TRiC) of Methanococcus maripaludis (MmCpn): qHTS; Chaperonin Mm-Cpn (Methanococcus maripaludis); purified Mm-Cpn ATPase, ADP Transcreener TR-FRET; Potency, µM (series often up to 76.9 µM), without a hit: at the top dose activity, negative = inhibition, hits mostly inhibitors; 330,000 tested, 0.031% active; AID 504842, 2011; further: potency means the concentration at half of the fitted maximal effect; on the % scale 0 is the no-effect control and ±100 the full control effect; nearly all actives have a fitted effect of over 80% in size
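Quantitative HTS used 25 nM Mm-CPN and 10 uM ATP in magnesium/KCl Tris buffer, pH 7.4, with 1 mM DTT. Hydrolysis ran 30 min at 37°C; ADP was read by HTRF.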
TSHR antag = Antagonists of the Thyroid Stimulating Hormone Receptor: HTS campaign. activity change, negative = inhibition, % at 11.5 µM. TSHR-expressing cells, TSH-stimulated cAMP HTRF, 2 h; stronger effect = lower value. AID 504810, 2011. 330,000 tested, 0.2% active;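 active means activity change below a set negative limit, meaning inhibition stronger than a set level, cut at about -70% in these data; inconclusive means activity change between two set negative limits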; further: on the % scale 0 is the no-effect control and ±100 the full control effect
Target sequence (P16473 whole entry, looked up): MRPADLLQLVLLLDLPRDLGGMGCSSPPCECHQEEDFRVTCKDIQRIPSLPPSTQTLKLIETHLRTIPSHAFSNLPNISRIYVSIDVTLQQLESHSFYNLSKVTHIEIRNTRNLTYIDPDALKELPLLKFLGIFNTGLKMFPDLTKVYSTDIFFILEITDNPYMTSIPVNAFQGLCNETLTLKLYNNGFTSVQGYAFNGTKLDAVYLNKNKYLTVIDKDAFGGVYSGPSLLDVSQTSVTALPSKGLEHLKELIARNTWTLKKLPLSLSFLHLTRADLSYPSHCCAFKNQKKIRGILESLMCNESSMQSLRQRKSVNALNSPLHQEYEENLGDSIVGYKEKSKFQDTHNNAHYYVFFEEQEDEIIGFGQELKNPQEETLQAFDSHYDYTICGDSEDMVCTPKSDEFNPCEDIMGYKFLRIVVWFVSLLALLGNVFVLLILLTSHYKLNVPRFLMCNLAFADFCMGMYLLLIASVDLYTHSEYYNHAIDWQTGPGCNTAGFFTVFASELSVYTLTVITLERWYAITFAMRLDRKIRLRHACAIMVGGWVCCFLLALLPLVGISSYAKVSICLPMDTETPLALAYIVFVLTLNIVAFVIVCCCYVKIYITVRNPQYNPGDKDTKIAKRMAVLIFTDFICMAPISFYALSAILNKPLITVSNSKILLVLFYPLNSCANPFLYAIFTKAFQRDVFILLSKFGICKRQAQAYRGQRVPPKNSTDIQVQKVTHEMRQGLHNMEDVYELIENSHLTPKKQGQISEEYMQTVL
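TSHR-expressing cells, 200/well, pre-treated with compound, then stimulated with EC80 TSH (4nM final) for 2 hours at 37 deg C. cAMP measured by competitive HTRF: anti-cAMP cryptate antibody in lysis buffer plus cAMP-d2, read after 30 minutes at room temperature.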
B2AR arrestin = qHTS assay of beta-arrestin-biased ligands of beta2-adrenergic receptor; Beta-2 adrenergic receptor (Homo sapiens), P07550; beta-arrestin recruitment to beta2AR, cell-based reporter; Potency, µM (doses to about 46.1 µM), for inactives: at the top dose activation, actives largely listed as activators; 330,000 tested, 0.02% active;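 further: potency means the concentration at half of the fitted maximal effect; 0% = DMSO controls and full agonism = EC100 isoproterenol or metaproterenol; nearly all actives have a fitted effect of over 65% in size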
TCR act = Activators of T cell receptors: qHTS campaign; 330,000 tested, under 10 active; Potency, µM (titrated, usually from 9.22 µM), without a hit: top-dose activation of IL-2 secretion, most hits filed as activators; primary human leukocytes, anti-CD3, IL-2 HTRF, 48 h; AID 504894, 2011; further: % of control where 0% means no effect
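TCR engagement came from a-CD3 beads alone, with compounds added to primary human leukocytes for 48 hr. Secreted IL-2 bridged europium cryptate- and d2-labelled anti-IL-2 antibodies, giving FRET emission at 665nm after 320nm excitation.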
* hit, by the source's call; [ ] = dose if it differs, or a comment. Unless noted, the call rests on the fitted dose curve; in most records, active means well fitted curve in the direction sought with a large enough effect; inconclusive means small, poorly fitted or top-dose-only effect, or another doubt; inactive means no such curve, though single readings can be large; an effect the other way counts as inactive or inconclusive.

`Cc1ccccc1/C=C/C(=O)c1ccc([N+](=O)[O-])o1` gave CCT chaperon mod 1.3, Mm-Cpn inhibitor -2.5%, TSHR antag -79.5*, B2AR arrestin -0.1% and TCR act -7.0%.
O=C(Cn1nc(Cl)nc1Cl)c1ccccc1 was read as CCT chaperon mod 0.4, Mm-Cpn inhibitor -2.6%, TSHR antag -5.3, B2AR arrestin -1.3% and TCR act -2.3%.
Screening Cc1ccccc1NC(=O)Cc1nc(COC(=O)c2ccc(NC(N)=O)cc2)cs1 returned CCT chaperon mod -0.9, Mm-Cpn inhibitor -9.8%, TSHR antag -14.3, B2AR arrestin -0.5% and TCR act -3.6%.
Screening O=C(CCc1ccccc1)NNC(=O)C12CC3CC(CC(C3)C1)C2 returned CCT chaperon mod -5.3, Mm-Cpn inhibitor -0.2%, TSHR antag -4.8 and B2AR arrestin -0.7%.
Cc1c(C#N)c2ncn(Cc3ccccn3)c(=O)c2n1-c1ccccc1 was read as CCT chaperon mod -79.6*, Mm-Cpn inhibitor 0.3%, TSHR antag 1.7, B2AR arrestin 0.3% and TCR act 5.4%.
`Cc1ccccc1NC(=O)Cc1nc(COC(=O)CSc2ccc(F)cc2)cs1` gave CCT chaperon mod -58.2*.
Screening O=C(Nc1cccc(S(=O)(=O)N2CCCCC2)c1)c1cc2ccccc2o1 returned CCT chaperon mod 1.7, Mm-Cpn inhibitor inconclusive, TSHR antag -13.8, B2AR arrestin 0.3% and TCR act 7.8%.
Screening CC(C)CNc1nc(=S)nc(N(C)C)[nH]1 returned CCT chaperon mod 0.0, Mm-Cpn inhibitor 1.3%, TSHR antag 2.5, B2AR arrestin -0.7% and TCR act -2.1%.
`CCOC(=O)CCc1c(C)c2c(C)nn(-c3ccccc3)c2[nH]c1=O` gave CCT chaperon mod -33.8*, Mm-Cpn inhibitor 1.0%, TSHR antag 3.2, B2AR arrestin -0.7% and TCR act -3.7%[46.1 µM].
`Cc1ccc(N(C(=O)CCC(=O)Nc2cc(C)on2)C(C(=O)NC2CCCC2)c2ccncc2)cc1` (configuration not stated) gave CCT chaperon mod -0.8, Mm-Cpn inhibitor 0.6%, TSHR antag 2.5, B2AR arrestin -0.4% and TCR act -2.2%.
Screening O=C(CCNC(=O)N1CC(=O)Nc2ccccc21)NCc1ccccc1Cl returned CCT chaperon mod 1.8.
`O=C(COCc1cc(-c2cccs2)on1)NC1CCCCC1` gave CCT chaperon mod 1.1, Mm-Cpn inhibitor 0.1%, TSHR antag -88.4*, B2AR arrestin 0.1% and TCR act 1.1%.
CNC(=O)c1ccc(-c2nc(-c3ccccc3)cs2)cc1 was read as CCT chaperon mod -45.1*, Mm-Cpn inhibitor 1.4%, TSHR antag 4.2, B2AR arrestin -0.5% and TCR act -0.3%.
`O=S(=O)(c1cc(Br)c(Cl)s1)N1CCCC1` gave CCT chaperon mod -0.2, Mm-Cpn inhibitor 1.2%, TSHR antag -78.0*, B2AR arrestin -0.6% and TCR act 1.8%.
Cc1nc(NC(=O)C2CCCCC2C(=O)O)sc1C (configuration not stated) was read as CCT chaperon mod -6.5, Mm-Cpn inhibitor -2.3%, TSHR antag -6.5, B2AR arrestin -3.6% and TCR act -123.6%.
For CCCc1cc(=O)n2[nH]c(C)c(-c3ccccc3)c2n1 the results were CCT chaperon mod -57.2*, Mm-Cpn inhibitor 0.2%, TSHR antag 1.8, B2AR arrestin -1.8% and TCR act 5.8%.
COc1ccc(CC(=O)Nc2cccc(-c3nnc(-c4cccc(C)c4)o3)c2)cc1OC was read as CCT chaperon mod 1.3, Mm-Cpn inhibitor -2.1%, TSHR antag -92.4*, B2AR arrestin -0.1% and TCR act -6.0%.
For CCCC(c1nnnn1Cc1ccc(OC)cc1)N1CCN(c2ccccc2)CC1 (configuration not stated) the results were CCT chaperon mod 1.3, Mm-Cpn inhibitor 1.2%, TSHR antag -47.8, B2AR arrestin -0.1% and TCR act 0.9%.
Cc1ccc(N(CC(=O)NC2CCCCCC2)S(=O)(=O)c2c(C)nn(C)c2C)cc1 was read as CCT chaperon mod -47.3*, Mm-Cpn inhibitor 2.3%, TSHR antag -3.9, B2AR arrestin 0.1% and TCR act -3.5%.
For COc1ccc(Cn2nnnc2C(c2ccccn2)N2CCN(c3cc(Cl)ccc3C)CC2)cc1 (configuration not stated) the results were CCT chaperon mod 1.0, Mm-Cpn inhibitor 1.3%, TSHR antag -92.7*, B2AR arrestin 0.4% and TCR act 8.3%.
COc1ccc2nc(N3CCC(C)CC3)c(C#N)cc2c1 was read as CCT chaperon mod -0.4, Mm-Cpn inhibitor -2.3%, TSHR antag -3.0, B2AR arrestin 0.0% and TCR act 1.0%.
Screening CCn1c(CCNC(=O)c2ccccc2Cl)n[nH]c1=S returned CCT chaperon mod -1.9, Mm-Cpn inhibitor -0.6%, TSHR antag 0.2, B2AR arrestin -3.0% and TCR act 0.1%.
`CC1CN(C(=O)CSc2nnc(CNC(=O)c3ccc(S(=O)(=O)N(C)C)cc3)o2)CC(C)O1` (configuration not stated) gave CCT chaperon mod -0.8, Mm-Cpn inhibitor 1.2%, TSHR antag -2.0, B2AR arrestin -0.8% and TCR act 0.1%.
`NS(=O)(=O)c1ccc(CCNC(=O)c2ccc(Cl)s2)cc1` gave CCT chaperon mod -0.5, Mm-Cpn inhibitor 2.2%, TSHR antag 3.8, B2AR arrestin 3.0% and TCR act -5.5%.
For Cc1cc(C)nc(SCc2nnc(SCC(=O)NCc3ccco3)n2-c2ccccc2)n1 the results were CCT chaperon mod -1.2, Mm-Cpn inhibitor 0.3%, TSHR antag 21.5, B2AR arrestin 0.2% and TCR act -13.6%.
`Cn1c(N)c(Sc2ccccc2[N+](=O)[O-])c(=O)n(C)c1=O` gave CCT chaperon mod -5.1, Mm-Cpn inhibitor 3.7%, TSHR antag -111.6*, B2AR arrestin 0.6% and TCR act 3.7%.
COc1ccccc1Nc1nc(N)nc(CN2CCN(c3ccccc3F)CC2)n1 was read as CCT chaperon mod -1.6, Mm-Cpn inhibitor 1.6%, TSHR antag -6.8, B2AR arrestin -2.0% and TCR act -1.6%.
Screening O=C(CCS(=O)(=O)c1ccc(Br)cc1)NCc1ccc(F)cc1 returned CCT chaperon mod -79.8*, Mm-Cpn inhibitor 0.0%, TSHR antag -126.0*, B2AR arrestin 0.0% and TCR act -5.8%.
Screening CS(=O)(=O)N1CCC(Oc2ccccc2C(=O)NC2CCCCCC2)CC1 returned CCT chaperon mod 1.9, Mm-Cpn inhibitor -1.0%, TSHR antag -13.4, B2AR arrestin -0.5% and TCR act 4.1%.
`COc1ccccc1NC(=O)NC1(C(=O)N2CCCCC2)CCCCC1` gave CCT chaperon mod -0.7, Mm-Cpn inhibitor -0.5%, TSHR antag -74.6*, B2AR arrestin 0.3% and TCR act 5.9%.
CN(C)S(=O)(=O)c1cc([N+](=O)[O-])ccc1N1CCCCCC1 was read as CCT chaperon mod -30.8*, Mm-Cpn inhibitor -5.9%, TSHR antag -28.5, B2AR arrestin -0.1% and TCR act -5.1%.
For CC(C)COc1cccc(-c2cc(C(=O)Nc3ccon3)c3ccccc3n2)c1 the results were CCT chaperon mod -16.2, Mm-Cpn inhibitor -8.2%, TSHR antag -118.7*, B2AR arrestin -0.4% and TCR act 0.1%.

High-throughput results from PubChem BioAssay.
